The results in this text go back to PubChem BioAssay (NCATS).

Inconclusive results are not listed. Values without a mark were called inactive. Calls of active or inactive are those of the source. Calls come from the whole dose curve; as a rule, active = well fitted inhibition curve with a large enough effect; inconclusive = small, poorly fitted or top-dose-only effect; inactive = no such curve, though single readings can be large or run the other way.
% is set by controls: 0 for no effect and ±100 for the full control effect; potency is the fitted concentration of half-maximal effect.

In this assay the target is Aldehyde dehydrogenase 1A1 (Homo sapiens) (UniProt P00352). Briefly: qHTS for Inhibitors of the Aldehyde Dehydrogenase Family (ALDH1A1) Confirmatory screens (AID 2061316). Note: nearly all actives have a fitted effect of over 65% in size. The settings on record: ALDH inhibition qHTS; series mostly up to 47.3 µM; activity change, negative = inhibition: at the top concentration.
As to `C=C[C@H]1[C@H](O[C@@H]2O[C@H](CO)[C@@H](O)[C@H](O)[C@H]2O)OC=C(C(=O)OC)[C@H]1CCOC(=O)c1cc(O)c(O)c(O)c1`, the “activity change, negative = inhibition” value was -8.87% [at 25.5 µM].

For the compound `COc1cc(C2Oc3c(OC)cc(CCCO[C@@H]4O[C@H](CO)[C@@H](O)[C@H](O)[C@H]4O)cc3C2CO)ccc1O` (stereo not given in full), the “activity change, negative = inhibition” value was 0.0276% [at 25.5 µM].

Take `Cn1cc(-c2ccc3ncc(Cc4ccc5ncccc5c4)n3n2)cn1`: the “activity change, negative = inhibition” value was -16.9%.

In the case of `Cc1ccc(NC(=O)N2CCN(c3nc(N)nc4sc(-c5cccnc5)nc34)CC2)cc1`, the Potency was 28.3 µM (active).

As to `C=CC(=O)N1CCN(C(=O)CNc2cc(I)c(Cl)cc2O)CC1`, the Potency is 2.83 µM (active).

Consider `C=CC(=O)Nc1cccc(Nc2nc(Nc3ccc(Oc4ccnc(C(=O)NC)c4)cc3)ncc2F)c1`, for which the compound was called inactive.

`COc1ccc(-c2c(-c3cc(C(=O)O)ccn3)ncn2C)cc1`: the “activity change, negative = inhibition” value is -27.3%.

Take `OC[C@@]1(O)CO[C@@H](OC[C@H]2O[C@@H](Oc3c[nH]c4ccccc34)[C@H](O)[C@@H](O)[C@@H]2O)[C@@H]1O`: the “outcome” value was “inactive [at 25.5 µM]”.

On to `C[C@@H]1O[C@@H](O[C@H]2[C@H](O[C@H]3CO[C@@H](O[C@H]4CC[C@@]5(C)C(CC[C@]6(C)C5CC[C@]57OC[C@@]8(CC[C@](C)(CO)CC85)[C@H](O)C[C@]76C)C4(C)C)[C@H](O[C@@H]4O[C@H](CO)[C@@H](O)[C@H](O)[C@H]4O)[C@H]3O)O[C@H](CO)[C@@H](O)[C@@H]2O)[C@H](O)[C@H](O)[C@H]1O` (stereo not given in full), for which the activity change, negative = inhibition was -22.4% [at 10 µM].

As to `C/C=C/C=C/c1cc2c(C=O)c(O)c(CC=C(C)C)cc2o1`, the Potency is 11.3 µM (active).

For the compound `CC1=CC(=O)C(=C(C)C)CC2C(C)(O)CCC12O` (stereo not given), the “activity change, negative = inhibition” value is -4.98%.

Turning to `O=C(O)c1cc(O[C@@H]2O[C@H](CO[C@@H]3OC[C@@H](O)[C@H](O)[C@H]3O)[C@@H](O)[C@H](O)[C@H]2O)c2ccccc2c1O`, the Potency is 0.693 µM (active).

In the case of `O=C(NCC(=O)N1CCCC1)Nc1ccc2ccccc2c1`, the Potency was 7.98 µM (active).

For `O=c1nc(-c2ccccn2)sc2ccccc12`, the Potency was 1.13 µM (active).

Regarding `CC1=C2CC3C(CCC3(C)O)C(C)(O)CC2OC1=O` (stereo not given), the “activity change, negative = inhibition” value was -9.04%.

For the compound `CC1(C)O[C@@]2(C)CC[C@@H]1C[C@@H]2OC1OC(CO)C(O)C(O)C1O` (stereo not given in full), the “activity change, negative = inhibition” value was -6.54% [at 25.5 µM].

For the compound `Cc1[nH]c(/C=C2\C(=O)Nc3cc(-c4ccccc4)ccc32)c(C)c1CCC(=O)O`, the “activity change, negative = inhibition” value is -18.1%.

`COc1ccc(-c2ccn(CC[C@](C)(C(=O)NO)S(C)(=O)=O)c(=O)c2)c(F)c1`: the Potency was 2.52 µM (active).

Consider `Cc1ccc(CN2CCNCC2)cc1NC(=O)CNc1ccc(F)c(F)c1`, for which the Potency is 12.7 µM (active).

With `Cn1cc(-c2ccncc2)c(-c2ccc(OCc3ccc4ccccc4n3)cc2)n1`, the “activity change, negative = inhibition” value was -25.8%.
